miR-21 reporter: qHTS Assay for Modulators of miRNAs and/orActivators of miR-21; HeLa miR-21 FLuc reporter, luciferase, 48 h; Potency, µM (series often up to 38.3 µM), usual class: activators; 340,000 tested, under 10 active; AID 2288, 2010;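 note: miR-21 action dims this reporter so a rising signal means less miR-21 action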
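Using DMEM plus 10% FBS, HeLa miR-21-FLuc cells are incubated with test compounds (final up to about 40uM) for 48 hours; firefly luciferase signal is then imaged following reagent-mediated lysis.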
ERG Ets-DNA blk: qHTS for Small Molecule Inhibitors of the ERG Ets/DNA interaction. Potency, µM (top dose mostly 76.9 µM), usual class: inhibitors. hit rate 0.028% among 370,000. Transcriptional regulator ERG (Homo sapiens), P11308. fluorescence polarization, His-ERG Ets domain / labelled DNA; active = well fitted inhibition curve with a large enough effect in the polarisation, with a control signal flat; inconclusive = small, poorly fitted or top-dose-only effect, or effect the other way, or a change in a side signal; inactive = no such curve, though single readings can be large or run the other way; the % refers to the polarisation;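 note: polarization taken with two DNA probes labelled with fluorescein and Texas red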
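His-tagged ERG Ets domain (1 uM in the protein solution; 300mM KCl, 50mM Tris-HCl, 1mM EDTA, 1mM DTT, pH 7.5) received compound, then a probe mix of 5 nM fluorescein-DNA and 100nM Texas-615-DNA. Fluorescence polarization was read for both dyes.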
PTHR1 agonist: qHTS for PTHR1 Agonists: Primary Screen. AID 743266, 2014. hit rate 0.075% among 410,000. Parathyroid hormone/parathyroid hormone-related peptide receptor (Homo sapiens), Q03431. HEK293 GP2 PTHR1 cells, GloSensor cAMP luminescence, 1 h. Potency, µM (titrated, usually from 115 µM), usual class: activators; note: nearly all actives have a fitted effect of over 55% in size
Target sequence (Q03431 whole entry, looked up): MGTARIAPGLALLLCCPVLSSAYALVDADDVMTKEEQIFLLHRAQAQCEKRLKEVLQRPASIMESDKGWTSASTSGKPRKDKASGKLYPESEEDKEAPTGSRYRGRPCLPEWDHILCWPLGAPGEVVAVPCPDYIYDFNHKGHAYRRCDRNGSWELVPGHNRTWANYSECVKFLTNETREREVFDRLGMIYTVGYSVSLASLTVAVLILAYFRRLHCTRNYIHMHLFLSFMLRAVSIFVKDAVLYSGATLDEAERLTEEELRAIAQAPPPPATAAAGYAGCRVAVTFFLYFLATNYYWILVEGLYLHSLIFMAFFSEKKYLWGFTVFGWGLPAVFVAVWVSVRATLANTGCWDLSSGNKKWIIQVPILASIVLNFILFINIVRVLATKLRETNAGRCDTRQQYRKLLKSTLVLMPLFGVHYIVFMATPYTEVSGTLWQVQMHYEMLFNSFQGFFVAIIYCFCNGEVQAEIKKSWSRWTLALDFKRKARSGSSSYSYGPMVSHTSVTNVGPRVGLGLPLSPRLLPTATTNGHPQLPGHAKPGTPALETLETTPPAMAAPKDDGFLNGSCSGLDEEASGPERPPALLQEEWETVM
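HEK-293-derived GP2 cells expressing PTHR1 and a GloSensor cAMP reporter, 3,000/well, plated overnight, given luciferin plus IBMX (each 0.5 mM as added) for 1 h at 37 °C, then compound for 1 h at 37 °C. Luminescence was read after 15 min at room temperature.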
Giardia killer: Small Molecules that selectively kill Giardia lamblia: qHTS; Giardia lamblia trophozoite viability; activity change, % at 7.66 µM, hits read low; hit rate 0.15% among 340,000; AID 540267, 2011; in the data active = activity change below about -80%; inconclusive = between about -30% and that limit;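 note: parasites exposed to compound for two days anaerobically before the ATP read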
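Trophozoites 100 cells/well + cpd; 48 hrs, 37 deg C, anaerobic. ATPLite 1-Step added, 15-30 min RT, luminescence read (ATP-based viability).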
ALOX12 inh: Primary qHTS assay for inhibitors of human arachidonate 12S-lipoxygenase (ALOX12): Round 2; purified 12hLO, xylenol orange hydroperoxide absorbance; Potency, µM (highest dose often 108 µM), hits mostly inhibitors; Polyunsaturated fatty acid lipoxygenase ALOX12 (Homo sapiens), P18054; hit rate 1.1% among 580,000
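Hydroperoxide product was detected by ferrous iron/xylenol orange as the 573 to 405 nm absorbance ratio. Arachidonic acid at 40 uM (final) was turned over for 30 min at room temperature by 150 nM human 12hLO, pH 7.0 Hepes buffer, after 15 min compound preincubation.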
PINK1 modulator: A Quantitative High throughput Screen to Identify Chemical Modulators of PINK1 Expression | PINK1 immunofluorescence, high-content cytometry, 24 h | Potency, µM (series often up to 76.6 µM), hits mostly activators | hit rate 0.2% among 410,000 | AID 624263, 2012; active = well fitted activation curve with a large enough effect; inconclusive = small, poorly fitted or top-dose-only effect; cell line not stated here; note: nearly all actives have a fitted effect of over 65% in size
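Cells are seeded, rested 12 hours, then given compound at five concentrations or DMSO for 24 hours. After fixation, blocking and antibody staining, PINK1 amount and mitochondrial localization are scored; CCCP serves as control.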
Hits are given with their value; . = inactive; ? = inconclusive; / = no result given. Shown are actives, neighbours in structure and some others; about 1.3% of the full set was active somewhere. Unless noted, calls come from the whole dose curve; as a rule, active = well fitted curve in the direction sought with a large enough effect; inconclusive = small, poorly fitted or top-dose-only effect, or another doubt; inactive = no such curve, though single readings can be large; an effect the other way counts as inactive or inconclusive.

SMILES	miR-21 reporter	ERG Ets-DNA blk	PTHR1 agonist	Giardia killer	ALOX12 inh	PINK1 modulator
CC1CCc2c(sc(/N=C/c3cccnc3)c2C(N)=O)C1 (stereo not given)	.	.	.	.	32µM	.
O=C(/C=C/c1ccc(Cl)cc1Cl)c1cc(Cl)ccc1O	/	/	/	/	.	/
CCNC(=O)NC(=O)COC(=O)c1cc(-c2ccco2)nc2ccccc12	/	/	/	/	6.3µM	/
Cc1cccc(CSCc2nnc(N)s2)c1	.	.	.	.	.	.
CC(=O)c1cccc(OCc2cc(C(=O)N3CCSCC3)no2)c1	.	.	.	.	.	.
O=C(CCNC(=O)c1ccccc1Cl)Nc1cc(S(=O)(=O)N2CCOCC2)ccc1N1CCOCC1	.	.	.	.	.	.
CCc1ccc(C(=O)Nc2nc3ccccc3[nH]2)cc1	?	.	.	-94	.	.
COc1cc(CNn2c(C)n[nH]c2=S)cc(Cl)c1OCc1ccccc1	.	/	.	.	20µM	/
CC(=O)N1C=Cc2ccccc2C1CC(=O)Nc1ccc(S(=O)(=O)N2CCC(C)CC2)cc1 (stereo not given)	/	/	/	/	.	/
COc1cc(NC(=O)CSc2ncccc2C(=O)OC(C)C)cc(OC)c1	.	.	.	.	.	.
COC(=O)CCC(=O)OC1(C)C(=O)C2=CN(Cc3ccccc3)C(c3ccc(OC)cc3)=CC2=C(Br)C1=O (stereo not given)	/	.	.	.	?	.
Cc1cc2ccccn2c1C(=O)c1ccc(-c2ccccc2)cc1	/	/	/	/	.	/
O=C(NC1CCCCC1)C(c1cccs1)N(C(=O)Cc1c[nH]c2ccccc12)c1ccc(F)cc1 (stereo not given)	.	.	.	.	.	/
CN(C)C(=S)NC(=O)C12CC3CC(C)(CC(C)(C3)C1)C2	.	.	.	.	.	.
CC(C)COc1cc(=O)n2c(c1C(=O)N1CCC(N3CCCCC3)CC1)CCCCC2	/	/	/	/	.	/
CCn1ncc(C2=NOC(C(=O)NCc3ccccc3)C2)c1C (stereo not given)	.	.	.	.	.	13µM
COc1ccccc1CNC(=O)c1cc2c(N3CCSCC3)nc(C)cn2n1	/	/	/	/	.	/
NN1C(=O)/C(=C2/Sc3ccccc3N2CCCS(=O)(=O)O)SC1=S	.	.	.	.	14µM	.
COC1CCN(c2cc(-c3ccccn3)nc3c(C)noc23)CC1	/	/	/	/	.	/
O=C(Nc1ccc(Cl)c(Cl)c1)N1CCCCCC1	.	.	.	.	.	.
COc1ccc(S(=O)(=O)NC[C@@H]2C=C(C)[C@H](CC(=O)NCc3ccc(C#N)cc3)C[C@H]2C(C)C)cc1	/	/	/	/	35µM	/
CCOc1cc(NC(=S)NCC2CCCO2)c(OCC)cc1NC(=O)CC (stereo not given)	.	.	.	.	.	.
O=C(Nc1ccccc1)Nc1ccccc1Br	.	.	.	.	11µM	.
COC(=O)C1=C(C)NC(=O)/C1=C\c1cc(C)n(-c2cc(C)cc(C)c2)c1C	.	.	.	.	40µM	.
O=C(O)Cn1ccc2cc(OCc3cccc(-c4ccc(F)cc4F)c3)cnc21	/	/	/	/	35µM	/
SMILES	miR-21 reporter	ERG Ets-DNA blk	PTHR1 agonist	Giardia killer	ALOX12 inh	PINK1 modulator
O=C(c1cccc(C(F)(F)F)c1)N1CCC(c2nn(-c3ccc(Cl)cc3)c(=O)[nH]2)CC1	/	/	/	/	10µM	/
CCOCCCn1c(-c2ccc(Cl)cc2)n[nH]c1=S	.	.	.	.	?	.
Cc1cccc(C)c1NC(=O)c1ccc([N+](=O)[O-])s1	.	.	.	?	.	?
O=S(=O)(NCCc1cn2ccccc2n1)c1ccc2c(c1)OCCO2	.	.	.	.	.	.
COc1cccc(C2=NN(S(C)(=O)=O)C(c3cccs3)C2)c1 (stereo not given)	.	.	.	.	.	.
COc1ccc(Nc2nc3cc(-c4ccccc4C)sc3c(=O)n2C)cc1OC	/	/	.	/	35µM	.
CS(=O)(=O)N1CCN(c2ccccc2NC(=O)c2ccc([N+](=O)[O-])o2)CC1	.	.	.	-98	.	.
COc1cccc(/C=N/Nc2ncccc2[N+](=O)[O-])c1OC	.	.	.	.	.	.

Screens as filed in PubChem BioAssay.
